Laboratory results from PubChem BioAssay AID686978 (National Center for Advancing Translational Sciences (NCATS), 2013).
The whole screen tested about 420,000 compounds, of which about 64,000 (15%) were called active. Inconclusive results (about 27%) are left out. The call rests on the fitted dose curve; in most records, active means well fitted inhibition curve with a large enough effect; inconclusive means small, poorly fitted or top-dose-only effect; inactive means flat fitted curve, though single readings scatter. The list is a sample of the results. Entries that show only a call come without a potency.

Assay: qHTS for Inhibitors of human tyrosyl-DNA phosphodiesterase 1 (TDP1): qHTS in cells in absence of CPT; further: nearly all actives have a fitted effect of over 55% in size
Conditions: DT40 Tdp1-/- hTDP1 cells, no CPT, ATP luminescence, 48 h; activity change, negative = growth inhibition: at 46.2 µM (top of the series)
How it was run: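 Stably hTDP1-transfected Tdp1-null chicken DT40 cells were treated with library compounds minus camptothecin and grown for at least 48 hr at 37 °C, after which cellular ATP was quantified by luminescence.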
Potency means the concentration at half of the fitted maximal effect.

Row | SMILES | Potency
1 | CC(C)C(C(=O)NC1CCCCC1)N(CC1CCCO1)C(=O)CNS(=O)(=O)c1ccc(F)cc1 (stereo not given) | inactive
2 | COc1cc(C(=O)N2CCN(C3CCC(C)CC3)CC2)cc(OC)c1OC (stereo not given) | inactive
3 | COC(=O)C1=C(C)N(C)C(C)=C(C(=O)OC)C1c1cccc(Br)c1 | inactive
4 | CS(=O)(=O)N1CCCC(C(=O)N2CCOCC2)C1 (stereo not given) | inactive
5 | CCCNC(=O)C1(C)CCN(Cc2csc(-c3ccc(Cl)cc3)n2)C1 (stereo not given) | 16.4 µM (active)
6 | CCN1C(=O)/C(=C\N2CCOCC2)SC1=S | inactive
7 | CN1CCNC(=O)C1CC(=O)N1CC=C(c2ccc(F)cc2)CC1 (stereo not given) | inactive
8 | CC(C)Cn1cnc2c1c(=O)n(CC(O)c1ccccc1)c(=O)n2CC(C)C (stereo not given) | inactive
9 | Cc1ccccc1NC(=O)c1c(NC(=O)c2ccccc2F)sc2c1CCC(C)C2 (stereo not given) | inactive
10 | Cn1c(N)c(C(=O)COC(=O)/C=C/c2cccc(C(F)(F)F)c2)c(=O)n(C)c1=O | inactive
11 | CCCCCN1CC(O)=C(c2nc(-c3ccc(Cl)cc3)cs2)C1=N | inactive
12 | COC(=O)CN(c1nc(C)c(Cl)c(OC)n1)S(=O)(=O)c1ccc(C)cc1 | inactive
13 | Cc1nc(-c2ccc(Cl)cc2)sc1C1(C)CC(c2ccc(Br)cc2)=NO1 (stereo not given) | inactive
14 | C[C@@H]1CN([C@H](C)CO)S(=O)(=O)c2ccc(C#C[C@@H](C)O)cc2O[C@@H]1CN(C)Cc1ccc(-c2ccccc2)cc1 | 6.51 µM (active)
15 | Cc1ccc(S(=O)(=O)CC(=O)Nc2nnc(C)s2)cc1 | inactive
16 | CCc1nnc(NC(=O)CSCc2cc(=O)n3cc(C)sc3n2)s1 | inactive
17 | COc1ccc(CCN(C)C(=O)C2CCCN(Cc3ccc(OC)c(OC)c3)C2)cc1OC (stereo not given) | inactive
18 | CC(=O)c1ccc2c(ccc3ccccc32)c1 | inactive
19 | COc1cc(C(O)c2nc3ccccc3n2C)cc(OC)c1OC (stereo not given) | 18.4 µM (active)
20 | CC(C)OCCCNc1ncnc2c1[nH]c1ccc(F)cc12 | 2.91 µM (active)
21 | Cc1nc(N)nc(SCc2ccc([N+](=O)[O-])cc2)c1N | 25.9 µM (active)
22 | CCCCCCOC(=O)NCC(O)c1ccccc1 (stereo not given) | inactive
23 | CCN(CC(=O)Nc1ccc(NC(C)=O)cc1)C(=O)C1CC(=O)N(Cc2ccc(C)cc2)C1 (stereo not given) | inactive
24 | Cc1ccc(S(=O)(=O)N2CCC(C(=O)N[C@@H](C)C(=O)NCc3ccccc3)CC2)cc1 | inactive
25 | Cc1cc(C(F)(F)F)nc(SCC(=O)Nc2nccs2)n1 | inactive
26 | CCOc1c2ccc(C(=O)NCc3ccc4c(c3)OCO4)cc2nn1C | inactive
27 | COc1ccccc1NC(=O)Cn1cnc2ccc(S(=O)(=O)N3CCC(C)CC3)cc2c1=O | 23.1 µM (active)
28 | O=C1CCCc2nn(-c3ccccc3)nc21 | inactive
29 | Cn1c(=O)n(C)c2cc(NS(=O)(=O)c3ccc(F)cc3)ccc21 | inactive
30 | COc1cccc(CNC(=O)c2ccc3c(Cl)c4c(nc3c2)CCCC4)c1 | 23.1 µM (active)
